Results filed as inconclusive are left out. Calls of active or inactive are those of the source. Rule for the calls: active = hit-call score of the fitted dose curve at least 0.9, where 1 is the maximum; inconclusive = response in the unintended direction; inactive = score below 0.9.
Legend:
[1] = target: mouse Cholecystokinin, CCK1 Receptor (CCKA), Cckar (gene 12425) (UniProt O08786); assay: NVS_GPCR_mCCKAPeripheral: NovaScreen (NVS) G Protein-Coupled Receptor Assay for mouse Cholecystokinin, CCK1 Receptor (CCKA) (AID 2283285)
Summary of the method: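 Radioligand competitive displacement on mouse pancreatic membranes, 2 h incubation; filter-based scintillation counting, loss of signal versus DMSO. Single-concentration screen at 25 uM in duplicate, actives retested in concentration-response up to 50 uM.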

[2] = test system: 5-hydroxytryptamine receptor 2C (pig); assay: NVS_GPCR_p5HT2C: NovaScreen (NVS) G Protein-Coupled Receptor Assay for pig Serotonin, 5-Hydroxytryptamine Receptor 2C (5HT2C) (AID 2283288)
Summary of the method: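 Pig choroid plexus membranes; radioligand competitive binding, filter-based scintillation counting, read 1 h after dosing. Primary screen in duplicate at 25 uM; actives then run as concentration series; loss of signal versus DMSO baseline.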

[3] = target: human Opioid Receptor Mu (Opiate Mu), OPRM1 (gene 4988) (UniProt P35372); assay: NVS_GPCR_hOpiate_mu: NovaScreen (NVS) G Protein-Coupled Receptor Assay for human Opioid Receptor Mu (Opiate Mu) (AID 2283290);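 note: hits lower bound tracer signal versus DMSO meaning displacement of the ligand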
Summary of the method: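 Cell-free radioligand binding to membranes from CHO cells expressing the receptor; bound tracer measured by filter-based scintillation counting 2.5 hours after dosing. Loss of signal versus DMSO baseline reflects displacement; primary screen at 25 uM in duplicate, actives followed up in concentration series.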

[4] = target: guinea pig Serotonin, 5-Hydroxytryptamine Receptor 4 (5HT4), HTR4 (gene 100135548) (UniProt O70528); assay: NVS_GPCR_g5HT4: NovaScreen (NVS) G Protein-Coupled Receptor Assay for guinea pig Serotonin, 5-Hydroxytryptamine Receptor 4 (5HT4) (AID 2283294)
Summary of the method: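 Guinea pig striatal membranes; radioligand competitive displacement, filtration and scintillation counting after 1 h. Primary screen in duplicate at 25 uM; actives then tested in concentration series; loss of binding signal fitted relative to DMSO.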

[5] = target: rat Serotonin, 5-Hydroxytryptamine Receptor (5HT), Non-Selective Binding, Htr1a (gene 24473) (UniProt P19327); assay: NVS_GPCR_r5HT_NonSelective: NovaScreen (NVS) G Protein-Coupled Receptor Assay for rat Serotonin, 5-Hydroxytryptamine Receptor (5HT), Non-Selective Binding (AID 2283295)
Summary of the method: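 Radioligand displacement on rat cortical membranes, 1 h incubation, filter-based scintillation counting. Primary duplicates at 25 uM, actives retested in concentration series; loss of signal fitted against DMSO as baseline.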

[6] = target: human Orphanin, Opioid Related Nociceptin Receptor 1 (ORL1), OPRL1 (gene 4987) (UniProt P41146); assay: NVS_GPCR_hORL1: NovaScreen (NVS) G Protein-Coupled Receptor Assay for human Orphanin, Opioid Related Nociceptin Receptor 1 (ORL1) (AID 2283283)
Summary of the method: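 Filter-based radioligand displacement with receptor extracted from HEK293 cells, read 1 hour after dosing by scintillation counting. Duplicate single-point screen at 25 uM; qualifying chemicals then run in concentration-response to 50 uM, analysed relative to DMSO.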

[7] = target: rat Serotonin, 5-Hydroxytryptamine Receptor 1 (5HT1), Non-Selective Binding, Htr1a (gene 24473) (UniProt P19327); assay: NVS_GPCR_r5HT1_NonSelective: NovaScreen (NVS) G Protein-Coupled Receptor Assay for rat Serotonin, 5-Hydroxytryptamine Receptor 1 (5HT1), Non-Selective Binding (AID 2283286)
Summary of the method: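 Rat cortical membranes, radioligand displacement, 1 h incubation, read by filter scintillation. Primary screen in duplicate at 25 uM. Hits (e.g. ≥30% inhibition) went to concentration-response up to 50 uM, fitted as loss of binding versus DMSO.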

[8] = target: rat Adrenergic Receptor, Alpha 2 (Adra2), Non-selective Binding, Adra2a (gene 25083) (UniProt P22909); assay: NVS_GPCR_rAdra2_NonSelective: NovaScreen (NVS) G Protein-Coupled Receptor Assay for rat Adrenergic Receptor, Alpha 2 (Adra2), Non-selective Binding (AID 2283299)
Summary of the method: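 Rat cortical membranes, radioligand competitive displacement read by filter-based scintillation counting 1.25 hours after dosing. Primary screen in duplicate at 25 uM; actives followed up in concentration series.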

[9] = target: Metabotropic glutamate receptor 1 (Rattus norvegicus) (UniProt P23385); assay: NVS_GPCR_rmMGluR1: NovaScreen (NVS) G Protein-Coupled Receptor Assay for rat Glutamate Metabotropic Receptor 1 (MGluR1) (AID 2283305)
Summary of the method: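 Rat cerebellum membrane preparation, radioligand displacement binding read by filter-based scintillation counting 1 hour after dosing. Initial duplicate single-point screen at 25 uM, then concentration-response up to 50 uM; loss of signal versus DMSO baseline scored.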

Adra2b (gene 24174) = Adra2b (gene 24174) (UniProt P19328); assay: NVS_GPCR_rmAdra2B: NovaScreen (NVS) G Protein-Coupled Receptor Assay for hybird cells Adrenergic, Alpha 2B Receptor (Adra2B) (AID 2283306)
Summary of the method: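 Radioligand filter-binding assay on membrane proteins from neuroglioma/blastoma hybrid cells (rodent), 1 h after dosing; scintillation counting, loss of signal vs DMSO. Primary screen in duplicate at 25 uM, actives then run in concentration series.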

[10] = target: human Thromboxane A2 Receptor (TXA2), TBXA2R (gene 6915) (UniProt P21731); assay: NVS_GPCR_hTXA2: NovaScreen (NVS) G Protein-Coupled Receptor Assay for human Thromboxane A2 Receptor (TXA2) (AID 2283282);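 note: actives reduce bound radioligand signal relative to DMSO baseline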
Summary of the method: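 Human platelet membranes tested for radioligand displacement by filtration and scintillation counting 1 h post-dose. Screened in duplicate at 25 uM; activity fitted as signal loss relative to DMSO.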

[11] = target: human Vasopressin 1A Receptor (V1A), AVPR1A (gene 552) (UniProt P37288); assay: NVS_GPCR_hV1A: NovaScreen (NVS) G Protein-Coupled Receptor Assay for human Vasopressin 1A Receptor (V1A) (AID 2283284)
Summary of the method: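 Cell-free radioligand displacement on human platelet preparations, 1.5 h incubation, filter-based scintillation counting. Chemicals first tested in duplicate at 25 uM; actives then run in concentration-response up to 50 uM, loss of signal fitted against DMSO.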

[12] = target: rat Adrenergic, Alpha 1, Non-selective Receptor (Adra1), Adra1a (gene 29412) (UniProt P43140); assay: NVS_GPCR_rAdra1_NonSelective: NovaScreen (NVS) G Protein-Coupled Receptor Assay for rat Adrenergic, Alpha 1, Non-selective Receptor (Adra1) (AID 2283289)
Summary of the method: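 Rat forebrain membranes; radioligand displacement read by filter-based scintillation counting 1 h after dosing. Primary screen in duplicate at 25 uM; hits (e.g. ≥30% inhibition) rerun as concentration–response to 50 uM max. Fitted versus DMSO.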

[13] = target: rat Adrenergic, Alpha 1A Receptor (Adra1A), Adra1a (gene 29412) (UniProt P43140); assay: NVS_GPCR_rAdra1A: NovaScreen (NVS) G Protein-Coupled Receptor Assay for rat Adrenergic, Alpha 1A Receptor (Adra1A) (AID 2283296)
Summary of the method: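 Rat cortical membranes pretreated with chlorethyl clonidine; competitive radioligand displacement, 1 h. Filter-based scintillation counting. Primary screen in duplicate at 25 uM, actives followed in concentration series.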

[14] = test system: rat Adrenergic, Alpha 1B Receptor (Adra1B), gene 24173; assay: NVS_GPCR_rAdra1B: NovaScreen (NVS) G Protein-Coupled Receptor Assay for rat Adrenergic, Alpha 1B Receptor (Adra1B) (AID 2283297)
Summary of the method: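 Rat liver membranes, radioligand displacement with filter-based scintillation detection, 1 h incubation. Primary screen in duplicate at 25 uM; actives retested in concentration series; activity relative to DMSO.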

rat Serotonin, 5-Hydroxytryptamine Receptor (5HT), Non-Selective Binding, Htr1a (gene 24473), sequence (P19327 whole entry, looked up): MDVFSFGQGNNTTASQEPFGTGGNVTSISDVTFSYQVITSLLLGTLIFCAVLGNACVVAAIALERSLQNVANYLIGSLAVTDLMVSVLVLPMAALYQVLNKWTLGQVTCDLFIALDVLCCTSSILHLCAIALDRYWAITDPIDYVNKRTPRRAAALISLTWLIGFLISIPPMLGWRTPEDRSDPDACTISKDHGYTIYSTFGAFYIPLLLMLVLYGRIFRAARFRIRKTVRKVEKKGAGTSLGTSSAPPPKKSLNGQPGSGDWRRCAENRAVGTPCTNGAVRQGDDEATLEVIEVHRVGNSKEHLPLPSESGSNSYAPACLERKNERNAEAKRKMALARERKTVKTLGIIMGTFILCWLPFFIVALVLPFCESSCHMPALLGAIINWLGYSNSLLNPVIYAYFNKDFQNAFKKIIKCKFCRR
Adra2b (gene 24174), sequence (P19328 whole entry, looked up): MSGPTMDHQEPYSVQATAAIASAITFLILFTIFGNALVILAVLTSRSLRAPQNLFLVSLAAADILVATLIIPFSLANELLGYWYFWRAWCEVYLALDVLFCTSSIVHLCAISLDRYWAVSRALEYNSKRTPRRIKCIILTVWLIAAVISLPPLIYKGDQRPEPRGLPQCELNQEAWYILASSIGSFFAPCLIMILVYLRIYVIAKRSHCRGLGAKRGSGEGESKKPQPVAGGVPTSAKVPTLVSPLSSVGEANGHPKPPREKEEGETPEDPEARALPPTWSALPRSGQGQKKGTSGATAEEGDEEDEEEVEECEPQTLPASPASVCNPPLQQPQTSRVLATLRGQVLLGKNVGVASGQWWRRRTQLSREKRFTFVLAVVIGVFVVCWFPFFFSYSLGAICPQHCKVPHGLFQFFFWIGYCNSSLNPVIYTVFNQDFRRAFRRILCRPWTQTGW
human Thromboxane A2 Receptor (TXA2), TBXA2R (gene 6915), sequence (P21731 whole entry, looked up): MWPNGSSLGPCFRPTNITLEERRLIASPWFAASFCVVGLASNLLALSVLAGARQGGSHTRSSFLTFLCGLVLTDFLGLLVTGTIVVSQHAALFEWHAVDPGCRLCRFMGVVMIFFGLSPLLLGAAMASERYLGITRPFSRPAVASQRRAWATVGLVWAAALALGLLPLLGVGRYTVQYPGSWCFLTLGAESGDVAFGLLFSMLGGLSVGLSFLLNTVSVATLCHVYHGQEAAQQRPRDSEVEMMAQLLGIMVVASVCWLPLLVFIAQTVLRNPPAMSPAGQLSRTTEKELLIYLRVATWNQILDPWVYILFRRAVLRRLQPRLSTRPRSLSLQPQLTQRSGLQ
mouse Cholecystokinin, CCK1 Receptor (CCKA), Cckar (gene 12425), sequence (O08786 whole entry, looked up): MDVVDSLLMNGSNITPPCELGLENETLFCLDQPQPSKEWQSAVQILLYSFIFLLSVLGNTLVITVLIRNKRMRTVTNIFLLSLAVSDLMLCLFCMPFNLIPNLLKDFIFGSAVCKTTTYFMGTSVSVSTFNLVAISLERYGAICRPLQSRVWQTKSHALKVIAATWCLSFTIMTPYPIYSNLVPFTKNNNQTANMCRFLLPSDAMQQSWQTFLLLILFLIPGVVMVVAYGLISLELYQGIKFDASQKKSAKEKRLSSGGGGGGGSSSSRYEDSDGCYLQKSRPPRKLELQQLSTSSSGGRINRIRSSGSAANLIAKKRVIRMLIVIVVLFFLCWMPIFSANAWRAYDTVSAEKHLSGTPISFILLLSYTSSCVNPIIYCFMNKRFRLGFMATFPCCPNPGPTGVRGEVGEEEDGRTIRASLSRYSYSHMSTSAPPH
rat Adrenergic Receptor, Alpha 2 (Adra2), Non-selective Binding, Adra2a (gene 25083), sequence (P22909 whole entry, looked up): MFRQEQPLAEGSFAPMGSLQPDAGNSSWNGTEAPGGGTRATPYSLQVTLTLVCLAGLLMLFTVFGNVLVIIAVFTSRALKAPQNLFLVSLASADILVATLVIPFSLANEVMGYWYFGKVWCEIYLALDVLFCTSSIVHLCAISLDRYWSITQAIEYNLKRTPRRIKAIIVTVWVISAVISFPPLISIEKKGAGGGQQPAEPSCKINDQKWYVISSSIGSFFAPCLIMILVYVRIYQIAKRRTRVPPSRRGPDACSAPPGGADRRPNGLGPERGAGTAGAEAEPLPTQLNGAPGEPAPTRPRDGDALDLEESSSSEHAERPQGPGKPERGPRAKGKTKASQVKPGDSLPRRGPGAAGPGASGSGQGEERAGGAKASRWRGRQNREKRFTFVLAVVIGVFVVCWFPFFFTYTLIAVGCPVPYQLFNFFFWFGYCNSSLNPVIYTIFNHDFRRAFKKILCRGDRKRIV
guinea pig Serotonin, 5-Hydroxytryptamine Receptor 4 (5HT4), HTR4 (gene 100135548), sequence (O70528 whole entry, looked up): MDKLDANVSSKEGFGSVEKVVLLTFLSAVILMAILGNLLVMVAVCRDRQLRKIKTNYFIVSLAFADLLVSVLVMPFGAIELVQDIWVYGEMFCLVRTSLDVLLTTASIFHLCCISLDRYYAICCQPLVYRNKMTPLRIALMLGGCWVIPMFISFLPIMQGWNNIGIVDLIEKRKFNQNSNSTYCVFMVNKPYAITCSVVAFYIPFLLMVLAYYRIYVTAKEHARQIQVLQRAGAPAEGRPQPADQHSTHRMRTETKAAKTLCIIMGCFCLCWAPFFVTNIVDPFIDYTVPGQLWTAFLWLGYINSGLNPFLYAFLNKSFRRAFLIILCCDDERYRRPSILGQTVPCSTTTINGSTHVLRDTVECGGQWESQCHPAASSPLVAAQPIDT
human Opioid Receptor Mu (Opiate Mu), OPRM1 (gene 4988), sequence (P35372 whole entry, looked up): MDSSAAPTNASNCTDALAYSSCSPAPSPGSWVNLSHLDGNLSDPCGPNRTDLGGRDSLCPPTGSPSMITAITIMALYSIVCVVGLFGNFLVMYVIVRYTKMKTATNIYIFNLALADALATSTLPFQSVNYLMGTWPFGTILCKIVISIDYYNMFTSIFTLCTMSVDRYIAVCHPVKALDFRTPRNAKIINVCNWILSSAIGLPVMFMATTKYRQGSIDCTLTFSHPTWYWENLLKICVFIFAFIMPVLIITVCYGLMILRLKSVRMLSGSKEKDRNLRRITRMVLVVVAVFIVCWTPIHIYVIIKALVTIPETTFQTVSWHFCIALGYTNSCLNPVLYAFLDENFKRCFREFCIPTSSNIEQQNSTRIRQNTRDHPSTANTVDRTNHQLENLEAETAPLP
human Vasopressin 1A Receptor (V1A), AVPR1A (gene 552), sequence (P37288 whole entry, looked up): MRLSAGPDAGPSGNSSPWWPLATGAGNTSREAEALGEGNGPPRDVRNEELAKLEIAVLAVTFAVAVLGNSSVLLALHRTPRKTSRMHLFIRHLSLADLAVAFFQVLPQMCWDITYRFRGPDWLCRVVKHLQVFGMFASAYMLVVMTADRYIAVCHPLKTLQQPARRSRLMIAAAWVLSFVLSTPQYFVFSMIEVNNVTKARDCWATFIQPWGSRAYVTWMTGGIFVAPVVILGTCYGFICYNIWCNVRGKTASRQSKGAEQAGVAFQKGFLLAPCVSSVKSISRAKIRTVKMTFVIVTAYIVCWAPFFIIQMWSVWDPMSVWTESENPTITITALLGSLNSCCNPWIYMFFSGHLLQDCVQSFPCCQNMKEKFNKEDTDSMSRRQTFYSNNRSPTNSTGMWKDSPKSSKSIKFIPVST
rat Serotonin, 5-Hydroxytryptamine Receptor 1 (5HT1), Non-Selective Binding, Htr1a (gene 24473), sequence (P19327 whole entry, looked up): as the sequence (P19327 whole entry, looked up) above
rat Adrenergic, Alpha 1, Non-selective Receptor (Adra1), Adra1a (gene 29412), sequence (P43140 whole entry, looked up): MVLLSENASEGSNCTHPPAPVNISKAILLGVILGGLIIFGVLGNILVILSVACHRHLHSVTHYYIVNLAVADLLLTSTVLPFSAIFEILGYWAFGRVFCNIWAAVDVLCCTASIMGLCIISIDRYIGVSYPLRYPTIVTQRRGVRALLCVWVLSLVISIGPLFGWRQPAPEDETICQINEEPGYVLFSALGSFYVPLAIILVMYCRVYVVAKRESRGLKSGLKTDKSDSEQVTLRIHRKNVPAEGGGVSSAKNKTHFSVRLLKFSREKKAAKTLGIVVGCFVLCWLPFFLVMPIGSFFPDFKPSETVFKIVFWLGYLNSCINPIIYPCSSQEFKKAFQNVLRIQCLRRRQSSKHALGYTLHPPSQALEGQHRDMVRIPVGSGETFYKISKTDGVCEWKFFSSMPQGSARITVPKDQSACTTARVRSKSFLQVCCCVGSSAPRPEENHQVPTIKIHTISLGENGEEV
human Orphanin, Opioid Related Nociceptin Receptor 1 (ORL1), OPRL1 (gene 4987), sequence (P41146 whole entry, looked up): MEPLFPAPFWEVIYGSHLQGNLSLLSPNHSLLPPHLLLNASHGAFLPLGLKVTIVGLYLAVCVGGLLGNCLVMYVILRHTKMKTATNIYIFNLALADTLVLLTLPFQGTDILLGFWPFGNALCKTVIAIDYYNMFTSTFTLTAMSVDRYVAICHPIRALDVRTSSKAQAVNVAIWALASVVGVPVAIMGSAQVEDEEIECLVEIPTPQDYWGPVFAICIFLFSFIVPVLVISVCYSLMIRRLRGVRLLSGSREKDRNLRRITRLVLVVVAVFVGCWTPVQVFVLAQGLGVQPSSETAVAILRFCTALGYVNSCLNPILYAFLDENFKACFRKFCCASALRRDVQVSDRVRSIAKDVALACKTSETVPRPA
rat Adrenergic, Alpha 1A Receptor (Adra1A), Adra1a (gene 29412), sequence (P43140 whole entry, looked up): as the sequence (P43140 whole entry, looked up) above

For `Cc1cc2c(cc1C(F)(F)F)N(C(=O)Nc1ccc(Oc3cccnc3C)nc1)CC2`, the AC50 [1] was 13.3 µM (active), the AC50 [2] was 0.00211 µM (active) and the outcome [3] was “inactive”. For the same compound, the AC50 [4] was 5.92 µM (active) and the AC50 [5] was 0.43 µM (active).

`O=c1[nH]sc2ccccc12` was tested, and the AC50 [6] was 3.2 µM (active), the AC50 [7] was 40.4 µM (active) and the outcome [3] was “inactive”. The AC50 [4] was 33.7 µM (active), the AC50 [8] was 1.55 µM (active) and the AC50 [9] was 35.9 µM (active). The AC50 (Adra2b (gene 24174)) was 37.4 µM (active).

`CN(C[C@@H](CC[N+]12CCC(C3CCCCC3)(CC1)CC2)c1ccc(Cl)c(Cl)c1)C(=O)c1cc(C(F)(F)F)cc(C(F)(F)F)c1` was tested, and the AC50 [10] was 25 µM (active), the AC50 [2] was 25 µM (active) and the AC50 [3] was 2.11 µM (active). For the same compound, the AC50 [4] was 8.02 µM (active).

In the case of `CCN(Cc1cccnc1)C(=O)c1cccc(Cl)c1[C@]1(C)C(=O)N(Cc2ccc(OC)cc2OC)c2ccc(Cl)cc21`, the AC50 [10] is reported as 6.61 µM (active), the outcome [11] is reported as “inactive” and the AC50 [12] is reported as 11.4 µM (active). For the same compound, the AC50 [3] was 1.48 µM (active), the AC50 [4] was 15 µM (active) and the AC50 [5] was 17.4 µM (active). The AC50 [8] was 6.92 µM (active) and the AC50 (Adra2b (gene 24174)) was 4.68 µM (active).

With `CC[C@@H]1C[C@H](N(Cc2cc(C(F)(F)F)cc(C(F)(F)F)c2)C(C)=O)c2cc(C(F)(F)F)ccc2N1C(=O)OC(C)C` the outcome [7] was “inactive”.

In the case of `CCCCCCCCCCCC[N+](C)(C)C`, the outcome [11] is reported as “inactive”, the AC50 [1] is reported as 20.6 µM (active) and the AC50 [2] is reported as 25 µM (active). The outcome [3] was “inactive”, the AC50 [4] was 17.9 µM (active) and the AC50 [8] was 19.1 µM (active). For the same compound, the AC50 (Adra2b (gene 24174)) was 37.3 µM (active).

`CCN(CC)C(=O)c1cc(S(=O)(=O)Cc2ccccc2)c(N2CCC(c3ccccc3)CC2)cc1N(CC)CCN(C)C` was tested, and the outcome [10] was “inactive”, the AC50 [2] was 7.94 µM (active) and the AC50 [3] was 10.3 µM (active). The AC50 [5] was 11.3 µM (active), the AC50 [13] was 17.8 µM (active) and the AC50 [14] was 6.1 µM (active). The AC50 [8] was 15.2 µM (active) and the AC50 (Adra2b (gene 24174)) was 7.81 µM (active).

For `CCOC(=O)O[C@H](C)OC(=O)c1ccc2c(c1)cc(C(=O)NC1CCN(C(C)C)CC1)n2Cc1cc(-c2ccc(Cl)s2)on1`, the AC50 [10] was 23.6 µM (active), the AC50 [6] was 4.46 µM (active) and the AC50 [1] was 22.9 µM (active). The AC50 [2] was 21.3 µM (active), the AC50 [12] was 33.1 µM (active) and the AC50 [3] was 2.94 µM (active). The AC50 [4] was 23.6 µM (active), the AC50 [5] was 11.1 µM (active) and the AC50 [8] was 5.66 µM (active). The AC50 [9] was 17 µM (active) and the AC50 (Adra2b (gene 24174)) was 15.4 µM (active).

— PubChem BioAssay (EPA / NIEHS)
